# Shown is part of a subset that was picked to be rich in hits.
# ST2 IL33 inh = blocks human ST2 binding to IL-33; Q01638; AlphaLISA ST2-Fc/biotin-IL-33 interaction, 1 h; inhibition, % for hits at 17 µM; 78,000 compounds, 2.3% hits; in the data active means inhibition above about 30%
# Target sequence (Q01638 whole entry, looked up): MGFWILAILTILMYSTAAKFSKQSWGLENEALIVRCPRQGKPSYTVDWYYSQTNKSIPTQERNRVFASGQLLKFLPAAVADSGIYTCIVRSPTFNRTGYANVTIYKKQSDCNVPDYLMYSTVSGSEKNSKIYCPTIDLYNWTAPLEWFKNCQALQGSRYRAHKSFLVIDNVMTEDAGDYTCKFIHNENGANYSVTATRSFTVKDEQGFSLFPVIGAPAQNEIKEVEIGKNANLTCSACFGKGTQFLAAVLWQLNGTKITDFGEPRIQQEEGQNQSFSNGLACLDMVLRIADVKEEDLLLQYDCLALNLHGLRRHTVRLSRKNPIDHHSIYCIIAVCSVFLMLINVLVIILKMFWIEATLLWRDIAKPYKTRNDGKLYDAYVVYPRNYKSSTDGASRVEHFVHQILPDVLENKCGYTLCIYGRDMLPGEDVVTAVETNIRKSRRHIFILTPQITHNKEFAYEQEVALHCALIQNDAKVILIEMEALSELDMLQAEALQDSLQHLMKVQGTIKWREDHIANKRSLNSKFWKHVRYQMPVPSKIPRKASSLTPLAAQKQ
# Numbers stand for hits; i = inactive; ! = not active in a repeat.
SMILES,ST2 IL33 inh
O=C(Nc1ccc(F)c(Cl)c1)c1cnc2n(c1=O)CCS2,i
CSCC[C@@H](C(=O)NCc1cccc(C(C)=O)c1)N1Cc2ccccc2C1=O,i
Cc1ccc(CN2CCCC(O)C2)c(C)c1 (centres undefined),i
CCOC(=O)C1(CC2CCCCO2)CCNCC1 (centres undefined),i
C=CCc1ccc(OCCCOc2ccccc2C(C)=O)c(OC)c1,i
Cc1ccccc1N=C1NC(=O)c2cccc([N+](=O)[O-])c21,i
Cc1ccc(NC2=CC(=NS(=O)(=O)c3cccs3)c3ccccc3C2=O)c(C)c1,89.0%
CC(NC(=O)c1ccc(N)cc1)C12CC3CC(CC(C3)C1)C2 (centres undefined),i
CC(=O)c1ccc(NC(=O)O[C@@H]2CO[C@H]3[C@@H]2OC[C@@H]3NC(=S)Nc2ccc(N(C)C)cc2)cc1,i
CC1=C(C(=O)Nc2ccc(Cl)cc2)C(c2ccncc2)n2ncnc2N1 (centres undefined),i
COc1ccccc1C(=O)N/C(=C\c1ccc2c(c1)OCO2)C(=O)NC(CCSC)C(=O)O (centres undefined),i
O=C(N1CCCCC1)[n+]1ccc(N2CCOCC2)cc1,i
OCC1CCCN(Cc2ccc3c(c2)Cc2ccccc2-3)C1 (centres undefined),98%
Cc1nc2ccccc2c2c1C(=O)N(C(C)Cc1ccccc1)C2=O (centres undefined),34.0%
CCOc1cc2c(cc1OCC)C(c1ccc(OC)c(OC)c1)OC(=O)C2 (centres undefined),i
CC(=O)Nc1ccc(NC(=O)C2CCN(c3ccc(-c4cccs4)nn3)CC2)cc1,i
CSc1ccccc1C(=O)Nc1ccc(S(=O)(=O)N2CCOCC2)cc1,i
O=C(Nc1ccccc1C(=O)NCC1CCCO1)c1cccc(I)c1 (centres undefined),i
OC1(c2ccc(Cl)cc2)CCN(Cc2nc(Cc3ccccc3F)no2)CC1,i
Cc1cc(C=O)c(C)n1-c1ccc(C(=O)O)c(Cl)c1,i
COc1ccc(Cn2c(CNC(=O)c3cc(OC)c(OC)c(OC)c3)nc3cccnc32)cc1,i
COc1ccccc1/C=C1\C(=O)N(c2ccc(Cl)c(Cl)c2)N=C1C,i
O=C(CSc1nc2ccccc2c2nc(CCN3CCCCC3)nn12)NC1CCCCC1,i
CCCCOC(=O)Nc1ccccc1F,i
Cc1nc2c(C(=O)N3CCC4(CC3)OCCO4)cnn2c(C)c1Cc1ccc(F)cc1,i
SMILES,ST2 IL33 inh
CC(C)c1cc(N2CCCC3(CC2)CNC(=O)O3)nc(C(F)(F)F)n1 (centres undefined),i
Cc1ccc(N2C(=O)C(N3C(=O)c4cccc([N+](=O)[O-])c4C3=O)C2c2cccs2)cc1Cl (centres undefined),i
Cc1cccc(N2C(=O)CC(N3CCN(c4ccc(F)cc4)CC3)C2=O)c1 (centres undefined),i
C=CCNC(=O)C(=O)Nc1cccc(Cl)c1,i
Cc1[nH]nc(SCC(=O)Nc2ccc(F)cc2F)c1[N+](=O)[O-],i
O=C(NCc1cccs1)c1cc(-c2ccc(Br)s2)nc2ccccc12,i
Cc1ccc(C2(O)CCN(C(=O)c3ccc4nc[nH]c4c3)CC2)nc1,i
NNC(=O)C1CC1c1ccccc1 (centres undefined),i
CCOc1ccc(S(=O)(=O)N2CCN(c3nc(C)cc(N4CCOCC4)n3)CC2)cc1,i
CCOC(=O)c1nn(CCC(C)C)c2c1CN(C(=O)c1nn(C)c(=O)c3ccccc13)CC2,i
CC(CCO)Nc1nc2c(c(=O)n(C)c(=O)n2C)n1Cc1ccccc1F (centres undefined),i
Cc1nc2ccccc2c2c1C(=O)N(c1cccc(Cl)c1)C2=O,i
O=C(NCc1cccs1)c1cc(-c2ccc(Cl)s2)nc2ccccc12,30%!
O=C(c1cccc([N+](=O)[O-])c1)N1CCOCC1,i
CCc1cccc(NC2CC(=O)N(c3cccc(Cl)c3)C2=O)c1 (centres undefined),i
O=C(NC(Nc1ccc(Cl)cc1)C(Cl)(Cl)Cl)c1cccnc1 (centres undefined),i
Cc1ccc(C)c(-n2cc(CN3CCN(c4ncccn4)CC3)c(-c3ccccc3)n2)c1,i
COc1ccccc1C(=O)Oc1ccc2c(c1)C(C)=CC(C)(C)N2,i
CCOc1ccc(-c2nc3s/c(=C\c4ccc(C)cc4)c(=O)n3n2)cc1,i
Oc1ccccc1C1=Nc2ccccc2N=C(c2cccc(F)c2)C1,30%
C=CCSc1nc(-c2ccccc2)ccc1C#N,i
CC1=NN(c2ccc(Br)cc2)C(=O)/C1=C\c1ccc(-c2cccc([N+](=O)[O-])c2)o1,i
COc1cccc(NC(=O)c2cccc(F)c2)c1,i
CC(=O)c1cccc(NC(=O)c2ccccc2SCc2ccc(F)cc2)c1,i
O=C(Nc1cccc(F)c1)C1CCN(S(=O)(=O)c2cccs2)CC1,i
SMILES,ST2 IL33 inh
COc1cc(CN2CCN(c3ccccc3C)CC2)c([N+](=O)[O-])cc1OC,i
CC1=NN(c2cccc(Cl)c2)C(=O)/C1=C\c1ccc(-c2cc([N+](=O)[O-])ccc2O)o1,91%
COc1cccc(NC(=O)NC[C@H]2O[C@@H](CO)[C@@H](O)[C@H]2N2CCC(C)CC2)c1,i
N#C/C(=C\c1ccc(Br)cc1)c1nc(C2CC2)cs1,49.0%
COc1ccc(N2CN=c3s/c(=C\c4cccc([N+](=O)[O-])c4)c(=O)n3C2)cc1,33.0%
Cc1nc([N+](=O)[O-])cn1CC(=O)c1ccccc1,i
C=CCSc1nnc2c(n1)OC1(Nc3ccccc3-2)C(=O)Nc2ccc(Cl)cc21 (centres undefined),i
Cc1ccc(C2C(C#N)=C(N)Oc3c2sc2ccccc32)o1 (centres undefined),39%
CC1=NN(c2ccccc2)C(=O)/C1=C\c1ccccc1OCc1ccccc1,40.0%
COc1cc(/C=C(\C#N)c2nc3ccccc3s2)cc(OC)c1OC,34%
O=C(Nc1ccc(Cl)c(Cl)c1)c1cnc2n(c1=O)CCS2,32.0%
O=C(Nc1ccccc1Oc1cccnc1)C1CCCN(Cc2ccc3nonc3c2)C1 (centres undefined),i
CC(=O)Nc1cccc(C(=O)O)c1,i
Cc1ccc(Nc2nc(-c3ccccc3)cs2)cc1,i
O=C1OC(c2cccc(I)c2)=N/C1=C\c1ccc([N+](=O)[O-])cc1,i
CN(C)c1ccc(NC(=O)CCC(=O)O)cc1,51%
CC1(C)OC(=O)C(=CNc2cccc(C(=O)O)c2)C(=O)O1,33%
O=C(Nc1ccccc1)c1cc2n(n1)CCN(C(=O)Cc1ccccc1O)C2,i
Cc1cc(C=Nc2ccc(-c3nc4ccccc4o3)c(O)c2)c(O)c([N+](=O)[O-])c1,30%
COc1cc2ccccc2cc1C(=O)Nc1nc(-c2cc3ccccc3oc2=O)cs1,i
COc1ccccc1/C=C(\C#N)c1nc(-c2cccc([N+](=O)[O-])c2)cs1,i
CC1=C(C(=O)Nc2ccc(C)cn2)C(c2cccc([N+](=O)[O-])c2)C2=C(CCCC2=O)N1 (centres undefined),i
CN1CCN([C@@H]2[C@H](O)[C@H](CO)O[C@@H]2CNC(=O)c2cccc(F)c2)CC1,32%
CCOc1cc(/C=C2/Sc3ccccc3C2=O)ccc1O,59%
Cc1cc(C(=O)NCc2cccnc2N2CCc3ccccc3C2)no1,i
COC(=O)c1cc(N2C(=O)C3C4c5ccccc5C(c5ccccc54)C3C2=O)ccc1Cl (centres undefined),i
CC1=C(C(=O)Nc2cccc(C)n2)C(c2ccccc2)C2=C(CC(C)(C)CC2=O)N1 (centres undefined),i

# High-throughput results deposited in PubChem by Paczesny and Yang Labs, IUPUI and University of Michigan.
